Compound activity as filed in PubChem.
Only some compounds are listed: those with a hit (about 2.4% of all), similar ones and a draw of the others.
CHO-K1 Ca ag = counter-screen for M1 agonists: effect in parental CHO-K1 cells | Fluo-8 calcium fluorescence; scaled to maximal ATP response, vehicle zero | AID 602248, 2012 | activation, % at 3 µM | hit rate 0.48% among 360,000; in the data active means activation above about 15%;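 further: untransfected CHO-K1 host cells lacking M1 receptor as counterscreen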
CHRM1 agonist = human M1 muscarinic receptor agonists, primary screen, Fluo-8 calcium fluorescence, CHO-K1 cells, HTS; CHO-K1 hM1, agonist mode; 0% DMSO, 100% acetylcholine EC100; activation, % at 3 µM; hit rate 0.33% among 360,000;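 active means activation above the run's mean compound activation plus 3 SD, cut at about 16% in these data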;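 further: peak over basal fluorescence ratio within a 140 s kinetic read after compound addition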
Target sequence (P11229 whole entry, looked up): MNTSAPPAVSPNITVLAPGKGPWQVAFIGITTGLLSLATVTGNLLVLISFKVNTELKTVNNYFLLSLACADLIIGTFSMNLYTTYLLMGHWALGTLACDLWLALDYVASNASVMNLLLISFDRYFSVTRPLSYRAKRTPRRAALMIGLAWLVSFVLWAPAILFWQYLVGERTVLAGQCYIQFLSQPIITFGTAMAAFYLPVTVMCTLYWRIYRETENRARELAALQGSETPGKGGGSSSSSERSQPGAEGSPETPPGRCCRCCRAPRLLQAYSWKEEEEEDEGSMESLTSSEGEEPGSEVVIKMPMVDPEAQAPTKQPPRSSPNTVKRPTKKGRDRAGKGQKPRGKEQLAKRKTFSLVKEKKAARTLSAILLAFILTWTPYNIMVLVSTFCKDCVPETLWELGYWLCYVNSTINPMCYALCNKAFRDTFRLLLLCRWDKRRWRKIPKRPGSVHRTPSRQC
CHRM1 antagonist = human M1 muscarinic receptor antagonists, primary screen, CHO-K1 cells, Fluo-8 calcium fluorescence, 1536-well | Muscarinic acetylcholine receptor M1 (Homo sapiens), P11229 | CHO-K1 hM1, ACh EC80 antagonist | inhibition, % at 3 µM | hit rate 1.3% among 360,000 | AID 588852, 2011;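 active means percent inhibition above its own plate's cutoff, namely the mean of that plate's compound wells plus 3 SD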;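 further: peak over basal fluorescence ratio during 140 s after agonist addition; 0% = ACh EC80 plus DMSO and 100% = DMSO alone without agonist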
CHRM1 PAM = human M1 muscarinic receptor positive allosteric modulators, primary screen, CHO-K1 cells, Fluo-8 calcium fluorescence, 1536-well; activation, % at 3 µM; hit rate 0.088% among 360,000; CHO-K1 hM1, ACh EC20; 0% = ACh EC20, 100% = maximal ACh; AID 588819, 2011; Muscarinic acetylcholine receptor M1 (Homo sapiens), P11229; in the data active means activation above about 19%, passing the limit was not always enough
CHO-K1 Ca PAM = nonselective calcium activators in parental CHO-K1 cells, primary screen, counter-screen for M1 PAM project, cell-based, Fluo-8 calcium fluorescence, full deck, 1536-well; ATP EC20; 0% at ATP EC20, 100% at ATP max; activation, % at 3 µM; hit rate 0.02% among 360,000;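 active means activation above the run cutoff, the mean activation of all test compounds plus 3 SD, cut at about 40% in these data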;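 further: peak over basal fluorescence ratio in a 140 s read after ATP addition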
CHO-K1 Ca antag = nonselective inhibitor or artifact in parental CHO-K1 cells; ATP-induced calcium, Fluo-8 fluorescence; inhibition, % at 3 µM; hit rate 0.6% among 360,000;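 active means inhibition above a per-plate cutoff, the plate's mean sample inhibition plus 3 SD, cut at about 24% in these data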;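 further: 0% = DMSO plus EC80 ATP and 100% = DMSO alone without ATP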
An asterisk follows results filed as active.

SMILES	CHO-K1 Ca ag	CHRM1 agonist	CHRM1 antagonist	CHRM1 PAM	CHO-K1 Ca PAM	CHO-K1 Ca antag
O=[N+]([O-])c1ccc(Oc2ccc(S(=O)(=O)Nc3ccccc3)cc2)cc1	19*	19*	42*	-17	-6	29*
COc1ccc(NC(=O)CN2CCC(C(=O)c3ccc(F)cc3)CC2)c(OC)c1	37*	-2	2	-1	-9	-11
C=CCn1c(SC(C)C(=O)NC2(C#N)CCCCC2)nnc1-c1ccc(OC)cc1 (configuration not stated)	1	-3	33*	-9	2	0
COc1ccccc1NC(=O)N1CCc2[nH]c3ccc(Cl)cc3c2C1	0	22*	-4	-1	13	-7
O=C(c1ccco1)N1CCN(C(=O)c2ccc(Br)o2)CC1	1	-4	-12	7	16	-4
CCN(CC)C(=O)C1CCCN(Cc2ccc3c(c2)OCO3)C1 (configuration not stated)	-1	-5	11	-4	-5	5
Cc1cc(C)n(C(=O)c2c([N+](=O)[O-])c(C)nn2C)n1	0	-5	-4	5	9	1
CN(C)c1ccc(S(=O)(=O)N2CCCCC2)cc1NC(=O)C1=NN(c2ccccc2)C(=O)CC1	0	-2	-9	10	7	-9
COC(=O)c1ccc(NC(=O)Cn2nc(-c3ccncc3)nc2SCC(=O)Nc2nccs2)cc1	0	-5	33*	-21	1	3
CC1(C)Nc2ccccc2C(=O)N1c1ccccc1	0	-4	-6	6	18	-16
O=S(=O)(Nc1cccnc1)c1ccccc1	0	-6	-12	13	8	-6
COc1ccc(-c2nc(CS(=O)(=O)CC(=O)NC3CCC(C)CC3)c(C)o2)cc1 (configuration not stated)	2	-2	-1	3	6	-5
Cc1c(S(=O)(=O)Nc2ccc(Br)cc2)c(=O)n(C)c(=O)n1C	7	-4	30*	-15	10	7
CC(C)(C)Cc1c(-c2ccc(Br)cc2)nc2ccc(Cl)cn12	0	3	26*	-18	16	-15
CCOC(=O)N1CCC(N2CCN(CCC(C)C)C(CCO)C2)CC1 (configuration not stated)	1	-9	41*	-21	22	-1
Cn1c(=O)c2[nH]c(NN=Cc3cccc(Br)c3)nc2n(C)c1=O	4	-3	-6	-3	4	-14
CC1C(=O)N(Cc2cn(CCC3OCCCO3)nn2)CCS(=O)(=O)N1Cc1ccc(-c2ccc(Cl)c(Cl)c2)cc1 (configuration not stated)	10	1	31*	-16	-7	8
O=C(CC(=O)c1ccccc1)c1ccccc1	0	-2	2	4	18	-4
CCOC(=O)CNC(=O)N1CCCC(C(=O)c2ccc3c(c2)OCO3)C1 (configuration not stated)	0	-8	2	-3	-13	1
O=C(COc1ccccc1)NC(=S)Nc1cccc2c(O)cccc12	7	19*	3	3	5	-6
O=C(Nc1ccccc1)c1nc[nH]c1C(=O)NCCNC(=O)c1[nH]cnc1C(=O)Nc1ccccc1	3	1	25*	-10	10	-9
CN(C)CCNc1nc(-c2ccccc2CO)c2sccc2n1	0	-10	74*	-29	-1	3
Cc1cc(NC(=O)COC(=O)C2CC(=O)N(c3ccccc3)C2)no1 (configuration not stated)	0	0	-3	11	0	-6
OC(CN1CCOCC1)Cn1c(-c2cccc(Cl)c2)nc2ccccc21 (configuration not stated)	0	-3	2	3	-10	28*
COc1ccccc1C(=O)Nc1nc2ccccc2s1	1	-6	31*	-17	15	-3
SMILES	CHO-K1 Ca ag	CHRM1 agonist	CHRM1 antagonist	CHRM1 PAM	CHO-K1 Ca PAM	CHO-K1 Ca antag
O=C(N/N=C\c1c(O)ccc2ccccc12)c1cncc(Br)c1	39*	42*	-8	2	-11	6
Cc1ccc(-c2nc3ncccc3o2)cc1NC(=O)c1cccs1	0	-5	-9	5	-14	26*
Cc1cc(Cl)ccc1OCc1cn2cccnc2n1	0	-5	-1	2	-8	-8
CCCc1ccc(C(=O)NNc2ccccc2F)cc1	1	-3	-11	2	13	-6
O=C1CC(=C(c2ccccc2)c2ccccc2)C(=O)N1CCN1CCN(c2cccc(Cl)c2)CC1	1	-5	7	-1	2	-1
Cc1ccc2cc(S(=O)(=O)NCCCN3CCOCC3)ccc2c1	19*	-12	4	8	23	-1
Cc1ccn2c(-c3csc(NCc4ccccc4)n3)c(C)nc2c1	5	-2	15	-6	-6	25*
COc1ccc(N2C(=O)CCC(C(=O)O)C2c2ccc(OC)c(OC)c2)cc1 (configuration not stated)	0	-5	3	5	13	-5
CN(Cc1ccc(F)cc1)C(=O)C(Cc1ccccc1)NC(=O)c1ccccc1 (configuration not stated)	6	-1	27	-11	-8	-6
CCc1ccc(OCCCCN(C)Cc2ccccc2)cc1	1	-8	33*	-23	14	12
COc1cc(OC)c(OC)cc1CNC(=O)c1cccc(S(=O)(=O)N2CCc3ccccc3C2)c1	12	1	36*	-15	-19	5
Fc1ccccc1CSc1ncnc2sc3c(c12)CCCC3	0	-2	-13	3	27	-8
CC(C)c1cc(=O)oc2c3c4c(cc12)CCCN4CCC3	0	-8	1	-9	10	-12
CN1/C(=C\C(=O)COC(=O)c2ccccc2O)C(C)(C)c2ccccc21	17*	-2	8	-7	5	5
COc1cc(S(=O)(=O)NCC2CCCO2)c(OC)cc1Cl (configuration not stated)	0	5	-63	26*	21	-14
O=C(NC(c1ccccc1)c1ccccc1)C1CCCO1 (configuration not stated)	21*	-2	-4	7	5	4
